This note sets out measurements from PubChem BioAssay.

Activity calls are given as the source filed them.

Assay [1] can be described thus: E. coli DRC41 culture turbidity changes, primary screen, E. coli filamentation inducer project, strain DRC41, OD650, 48 h (AID 1152).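 Also: E. coli MC1000 strain DRC41 lacking acrAB efflux pump and sulA.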 The conditions noted are these: E. coli DRC41 (acrAB sulA), higher = more signal, called active from +8 up or from −8 down.
A short description of assay [2]: small-molecule binders of probe aLefty1, primary screen, biochemical, small-molecule microarray, 635/667 nm fluorescence (AID 1153).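 Also: score merges spot fluorescence with signal-to-noise ratio from the scanned slide images.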 The conditions noted are these: higher = more signal.
Assay [3] in a line: PSAC antagonists in infected red cells, primary screen, cell-based, P. falciparum Indochina, OD700, 1 h (AID 1154). Particulars: P. falciparum Indochina infected RBC osmotic lysis, higher = more signal, called active from +8 up or from −8 down.
A short description of assay [4]: PSAC antagonists in infected red cells, primary screen, cell-based, P. falciparum Indochina, OD700, 2 h (AID 1155).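 Also: lysis reports solute entry through the parasite surface anion channel PSAC; channel blockers reduce lysis of infected cells.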 Particulars: P. falciparum Indochina infected erythrocytes, osmotic lysis OD700; higher = more signal, called active from +8 up or from −8 down.
Assay [5] is described as follows: osmotic lysis modulators in infected erythrocytes, primary screen, PSAC antagonist project, cell-based, P. falciparum Indochina, OD700, 3 h (AID 1156). Particulars: higher = more signal, called active from +8 up or from −8 down.
Assay [6] can be described thus: PSAC antagonists in infected red cells, primary screen, cell-based, P. falciparum Indochina, OD700, 18 h (AID 1157). The conditions noted are these: P. falciparum Indochina infected erythrocytes, osmotic lysis OD700, 18 h; higher = more signal, called active from +8 up or from −8 down.
Assay [7] can be described thus: modulators of S6 phosphorylation in cells, primary screen, cell-based, A549, cytoblot, luminescence, serum-stimulated (AID 1158).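 Also: serum-stimulated A549 lung adenocarcinoma cells; signal is phosphorylated S6 detected by cytoblot immunostaining with HRP secondary.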 The conditions noted are these: A549 phospho-S6 cytoblot, 5 h, higher = more signal.
Assay [8] has as its target NADPH oxidase 2 (Homo sapiens) (UniProt P04839). The assay is described as follows: NOX2-dependent H2O2 signal modulators, primary screen, NOX inhibitor project, cell-based, HEK293-NOX2, PMA-stimulated, Amplex Red fluorescence (AID 1159). Also: test concentration not given here. Particulars: 45 min, higher = more signal, called active from +8 up or from −8 down.
The target of assay [9] is NADPH oxidase 4 (Homo sapiens) (UniProt Q9NPH5). Nature of the assay: NOX4-dependent H2O2 signal modulators, primary screen, NOX inhibitor project, cell-based, HEK293-NOX4, tetracycline-induced, Amplex Red fluorescence (AID 1160). Particulars: 45 min, higher = more signal, called active from +8 up or from −8 down.
In assay [10] the target is NADPH oxidase 5 (Homo sapiens) (UniProt Q96PH1). Nature of the assay: NOX5-dependent H2O2 signal modulators, primary screen, NOX inhibitor project, cell-based, HEK293-NOX5, Amplex Red fluorescence (AID 1161). Particulars: HEK293-NOX5, ionomycin, 45 min, higher = more signal.
NADPH oxidase 5 (Homo sapiens), sequence (Q96PH1 whole entry, looked up): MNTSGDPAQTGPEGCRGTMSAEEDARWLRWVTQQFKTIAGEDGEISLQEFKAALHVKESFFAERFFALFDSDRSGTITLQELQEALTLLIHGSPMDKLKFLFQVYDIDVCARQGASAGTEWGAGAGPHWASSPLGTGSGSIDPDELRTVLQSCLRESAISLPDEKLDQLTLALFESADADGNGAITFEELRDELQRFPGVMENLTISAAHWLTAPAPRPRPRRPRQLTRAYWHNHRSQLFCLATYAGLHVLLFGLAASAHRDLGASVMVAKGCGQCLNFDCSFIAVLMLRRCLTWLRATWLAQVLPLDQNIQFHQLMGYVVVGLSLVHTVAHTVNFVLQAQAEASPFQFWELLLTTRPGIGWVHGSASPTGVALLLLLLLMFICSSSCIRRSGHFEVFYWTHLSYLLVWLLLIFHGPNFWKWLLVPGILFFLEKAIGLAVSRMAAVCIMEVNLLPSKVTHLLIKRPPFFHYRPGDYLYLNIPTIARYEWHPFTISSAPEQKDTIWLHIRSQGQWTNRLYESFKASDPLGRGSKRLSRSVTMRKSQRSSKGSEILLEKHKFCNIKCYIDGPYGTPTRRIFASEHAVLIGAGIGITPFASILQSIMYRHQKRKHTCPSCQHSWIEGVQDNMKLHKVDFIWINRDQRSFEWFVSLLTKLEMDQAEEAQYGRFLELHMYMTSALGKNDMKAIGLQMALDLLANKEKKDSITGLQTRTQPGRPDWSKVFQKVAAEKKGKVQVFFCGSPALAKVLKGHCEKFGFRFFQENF

NADPH oxidase 4 (Homo sapiens), sequence (Q9NPH5 whole entry, looked up): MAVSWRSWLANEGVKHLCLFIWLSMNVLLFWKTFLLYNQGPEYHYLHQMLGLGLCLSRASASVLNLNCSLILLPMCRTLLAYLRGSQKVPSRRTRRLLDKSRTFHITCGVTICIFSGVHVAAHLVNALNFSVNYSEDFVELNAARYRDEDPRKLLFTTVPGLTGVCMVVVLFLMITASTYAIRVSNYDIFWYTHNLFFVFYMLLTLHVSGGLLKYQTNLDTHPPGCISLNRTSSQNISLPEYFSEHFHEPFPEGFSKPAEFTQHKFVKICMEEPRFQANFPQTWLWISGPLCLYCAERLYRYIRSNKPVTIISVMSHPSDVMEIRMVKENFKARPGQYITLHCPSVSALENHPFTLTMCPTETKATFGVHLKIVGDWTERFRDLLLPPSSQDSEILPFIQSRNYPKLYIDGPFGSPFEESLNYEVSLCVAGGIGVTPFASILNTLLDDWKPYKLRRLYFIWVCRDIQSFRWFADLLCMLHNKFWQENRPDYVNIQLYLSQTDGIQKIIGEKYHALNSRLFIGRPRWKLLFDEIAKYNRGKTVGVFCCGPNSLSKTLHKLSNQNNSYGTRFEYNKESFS
NADPH oxidase 2 (Homo sapiens), sequence (P04839 whole entry, looked up): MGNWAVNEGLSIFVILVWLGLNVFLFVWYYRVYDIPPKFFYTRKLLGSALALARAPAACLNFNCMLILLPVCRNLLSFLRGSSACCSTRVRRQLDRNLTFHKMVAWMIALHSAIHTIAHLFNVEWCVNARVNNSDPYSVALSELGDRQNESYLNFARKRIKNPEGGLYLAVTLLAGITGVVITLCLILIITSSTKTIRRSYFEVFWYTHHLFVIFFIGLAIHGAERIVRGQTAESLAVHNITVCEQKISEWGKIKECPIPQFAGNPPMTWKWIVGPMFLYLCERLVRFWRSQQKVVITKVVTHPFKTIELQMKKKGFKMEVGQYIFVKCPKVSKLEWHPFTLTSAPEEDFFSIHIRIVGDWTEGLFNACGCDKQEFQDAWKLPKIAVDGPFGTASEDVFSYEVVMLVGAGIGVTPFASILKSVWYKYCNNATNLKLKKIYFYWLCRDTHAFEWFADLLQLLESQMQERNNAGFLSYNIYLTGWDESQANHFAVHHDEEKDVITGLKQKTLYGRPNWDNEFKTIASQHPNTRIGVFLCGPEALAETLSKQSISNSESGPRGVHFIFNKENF

Take `COCCOC(=O)N1C(=O)[C@@]2(c3cc(C#CC4(O)CCCCCC4)ccc31)[C@H](C(=O)N1CCN(c3ncccn3)CC1)[C@H]1C(=O)O[C@H](c3ccccc3)[C@H](c3ccccc3)N1[C@@H]2c1ccc(O)cc1`: the z-score in assay [1] is 0.923 (inactive); in assay [3] it was 0.71 (inactive); in assay [4], 0.566 (inactive); in assay [5], 0.991 (inactive); in [6] it was 0.613 (inactive); in assay [7], 0.274. The z-score in assay [8] was 1.43 (inactive); in assay [9], -1.31 (inactive); in assay [10], 1.49. For the same molecule, the composite z-score in assay [2] stood at 0.63.
Take `Cc1ccc(S[C@]2(C(=O)NCCN3CCOCC3)CC(=O)N(C3Cc4ccccc4C3)[C@@H]2c2ccc(CO)cc2)cc1`: the z-score in assay [1] is 0.293 (inactive); in [3], 2.1 (inactive); in [4], 0.0757 (inactive); in assay [5], 0.62 (inactive); in assay [6], 0.375 (inactive); in assay [7], -0.348. For the same molecule, the values for the z-score in [8], in assay [9] and in [10] were -0.66 (inactive), -1.82 (inactive) and -1.58, respectively. In assay [2], this molecule registered a composite z-score of 0.482.
On to `O=C1C2C=CC(C(O)c3ccc(Br)cc3)N(Nc3ccccc3)C2C(=O)N1c1ccccc1` (stereo not given), for which the z-score in assay [1] was -1.78 (inactive); in [3], 8.27 (active); in assay [4], 1.8 (inactive); in [5], 0.244 (inactive); in [6], 1.25 (inactive); in assay [7] it was -0.554. The figures for the z-score in [8], in assay [9] and in [10] were -1.82 (inactive), -4.09 (inactive) and -2.39, respectively. Moreover, the composite z-score in assay [2] is 0.305.
`COCCCNC(=O)[C@]1(Cc2ccccc2)N=C(c2ccc(OCCCO)cc2)O[C@@H]1c1ccccc1N=[N+]=[N-]`: the z-score was 1.1 (inactive) in assay [1]; 31.9 (active) in assay [3]; 27.3 (active) in [4]; 2.49 (inactive) in assay [5]; 2.24 (inactive) in assay [6]; 1.44 in assay [7]. Also, the z-score is -5.51 (inactive) in assay [8], -2.84 (inactive) in [9] and -2.21 in [10]. In assay [2], this molecule returned a composite z-score of 0.334.
In the case of `COc1cc2c(cc1OC)CN(C(=O)[C@@H]1[C@H]3C(=O)O[C@H](c4ccccc4)[C@H](c4ccccc4)N3[C@H](c3ccc(O)cc3)[C@@]13C(=O)Nc1ccc(C#CCNC(N)=O)cc13)CC2`, the z-score in [1] is 0.108 (inactive); in [3] it was 1.1 (inactive); in assay [4], 0.218 (inactive); in assay [5] it was -0.83 (inactive); in assay [6] it was -0.0717 (inactive); in assay [7] it was -0.419. For the same molecule, the z-score in assay [8] was 0.842 (inactive); in assay [9], 0.157 (inactive); in assay [10] it was 0.432. Further, in assay [2], the composite z-score was found to be 0.231.
Regarding `COCCOC(=O)N1C(=O)[C@@]2(c3ccccc31)[C@H](c1ccccc1OCCO)N1[C@H](c3ccccc3)[C@H](c3ccccc3)OC(=O)[C@H]1[C@@H]2C(=O)N1CCc2cc(OC)c(OC)cc2C1`, the z-score in assay [1] is 0.0509 (inactive); in assay [3] it was 2.79 (inactive); in [4], 1.2 (inactive); in assay [5], 1.68 (inactive); in assay [6], 0.654 (inactive); in assay [7], 0.0753. Further, the results for the z-score in [8], in assay [9] and in assay [10] were 1.15 (inactive), 0.39 (inactive) and -0.157, respectively. The composite z-score in [2] was determined as 0.433.
For the molecule `C=CCOC(=O)[C@@H]1[C@H]2C(=O)O[C@H](c3ccccc3)[C@H](c3ccccc3)N2[C@H](c2ccc(OCCOC(=O)[C@@H]3C[C@@H]4C(=O)N5CCC[C@H]5C(=O)N4[C@@H]3c3cccc(OCCO)c3)cc2)[C@@]12C(=O)Nc1ccc(I)cc12`, the z-score in assay [1] is 0.745 (inactive); in assay [3], 3.47 (inactive); in [4], 1.87 (inactive); in [5] it was 3.63 (inactive); in assay [6] it was 0.938 (inactive); in [7], 0.198. Also, the z-score in [8] was 1.82 (inactive); in assay [9], 1.64 (inactive); in assay [10] it was 1.73. In addition, the composite z-score in [2] was -0.462.
As to `COc1ccc(CCNC(=O)[C@@H]2c3ccccc3C(=O)N(Cc3ccccc3)[C@H]2c2ccc(CO)cc2)cc1`, the z-score in [1] was 1.81 (inactive); in [3], 3.59 (inactive); in assay [4], -0.275 (inactive); in assay [5] it was 0.504 (inactive); in assay [6] it was -0.508 (inactive); in assay [7], 1.89. Also, the z-score is -6.18 (inactive) in [8], -0.909 (inactive) in assay [9] and -4.52 in assay [10]. The composite z-score in assay [2] stood at 0.436.
As to `COC(=O)[C@@]1(Cc2ccc(F)cc2)[C@H]2c3cc(C(=O)N(C)C)n(Cc4ccc(C)c(F)c4F)c3C[C@H]2CN1C(=O)c1ccccc1`, the z-score is -0.165 (inactive) in assay [1]; 5.08 (inactive) in assay [3]; 1.21 (inactive) in [4]; 0.306 (inactive) in assay [5]; 0.813 (inactive) in assay [6]; 0.101 in assay [7]. In addition, the z-score in assay [8] was 0.561 (inactive); in [9], -0.0461 (inactive); in assay [10], 0.169. The composite z-score in assay [2] turned out to be 0.159.
As to `O=C1OCCC=C[C@H]2OC34C=CCN(Cn5nnc6ccccc65)C(=O)[C@H]3N(CCCCCO)C(=O)[C@@H]4C12` (stereo not given in full), the z-score in assay [1] was 0.592 (inactive); in [3] it was 2.34 (inactive); in [4], 0.573 (inactive); in assay [5] it was 2.35 (inactive); in assay [6] it was 0.281 (inactive); in assay [7], 0.0848. For the same molecule, the z-score was 1.4 (inactive) in [8], 0.279 (inactive) in assay [9] and 1.51 in assay [10]. The same molecule showed a composite z-score in [2] of 0.119.
Take `COc1ccc(CCNC(=O)[C@@H]2c3ccccc3C(=O)N(Cc3ccccc3C(F)(F)F)[C@H]2c2ccc(CO)cc2)cc1`: the z-score in assay [1] was 0.163 (inactive); in assay [3] it was 3.68 (inactive); in assay [4], 0.252 (inactive); in assay [5], 1.73 (inactive); in assay [6], 0.694 (inactive); in assay [7] it was -0.366. Further, the z-score is -0.536 (inactive) in [8], -2.38 (inactive) in [9] and -3.69 in [10]. For the same molecule, in assay [2], the composite z-score was -0.144.
With `C=CCC(OC(C)=O)[C@@H]1[C@@H](N(Cc2ccc(-c3ccccc3)cc2)C(=O)c2cccc3ccccc23)c2cc(OCCCO)ccc2N1C(=O)c1ccc2ccccc2n1` (stereo not given in full), the z-score in [1] was 0.214 (inactive); in [3], 1.01 (inactive); in assay [4], 0.569 (inactive); in assay [5] it was -0.745 (inactive); in [6], 0.357 (inactive); in assay [7] it was 0.332. Further, the z-score is 0.772 (inactive) in assay [8], -0.294 (inactive) in assay [9] and -3.7 in assay [10]. In [2], this molecule had a composite z-score of 0.123.
Regarding `C=C(CCCC)/C(=C/C[C@H](OC(=O)c1ccncc1)c1ccc(CO)o1)c1cc(C(=O)OC)ccc1OC`, the z-score is -0.432 (inactive) in [1]; 4.31 (inactive) in assay [3]; 0.756 (inactive) in assay [4]; 2.04 (inactive) in assay [5]; 0.332 (inactive) in assay [6]; -0.247 in [7]. In addition, the z-score in [8] is -0.582 (inactive); in assay [9] it was -0.903 (inactive); in [10], -1.57. The molecule further gave a composite z-score in assay [2] of 0.178.
